Holding throughout (type): functional
Experiment [1] has as its system Plasmodium falciparum. Briefly: GSK_TCMDC: Inhibition of Plasmodium falciparum 3D7 in whole red blood cells, using parasite LDH activity as an index of growth. Test compounds present at 2uM.
Experiment [2] has as its system Plasmodium falciparum. Briefly: GSK_TCMDC: Inhibition of Plasmodium falciparum Dd2 in whole red blood cells, using parasite LDH activity as an index of growth. Test compounds present at 2uM.
A further experiment relates to HepG2. Briefly: GSK_TCMDC: Percent inhibition of human HepG2 cell line. Test compounds present at 10uM.

Structures are written as SMILES.

On to `CCOc1cc(C(=O)NC2CCN(Cc3ccccc3)CC2)ccc1-c1nc2cc(Cl)c(Cl)cc2[nH]1`, for which the Inhibition in the experiment with Plasmodium falciparum [1] was 100%; with Plasmodium falciparum [2] it was 99%; with HepG2, 24%.
For the compound `Cc1noc(C)c1-c1cccc(CNCc2ccc(-c3ccc(-c4nc5cc(F)ccc5[nH]4)s3)cc2)c1.O=C(O)C(F)(F)F`, the results for the Inhibition with Plasmodium falciparum [1], in the experiment on Plasmodium falciparum [2] and with HepG2 were 100%, 93% and 45%, respectively.
For the compound `Cc1cc(OCCCNc2nc(NCCc3ccc(O)cc3)nc(N3CCNCC3)n2)c(Cl)c(C)c1Cl.O=C(O)C(F)(F)F`, the Inhibition with Plasmodium falciparum [1] was 99%; in the experiment with Plasmodium falciparum [2] it was 8%; with HepG2 it was 54%.
For the compound `COc1ccc(CNc2nccc3ccc(-c4ccc(N)nc4)cc23)cc1.O=C(O)C(F)(F)F`, the figures for the Inhibition with Plasmodium falciparum [1], in the experiment on Plasmodium falciparum [2] and in the experiment on HepG2 were 93%, 49% and 7%, respectively.
As to `COc1ccc(Cl)cc1N1CCN(CCCNC(=O)c2ccc(-c3nc4cc(Cl)c(F)cc4[nH]3)cc2)CC1`, the Inhibition in the experiment with Plasmodium falciparum [1] was found to be 100%; in the experiment with Plasmodium falciparum [2], 98%; in the experiment on HepG2, 3%.
Taken in the same sequence, the figures for `CC(=O)Oc1c(C(=O)C2CCC(C(C)(C)C)CC2)c(OC(C)=O)c2ccccc2c1OC(C)=O` (centres undefined) were 96%, 96% and 9%.
Turning to `CO/C(=C\C=C\c1cc2cc(Cl)c(Cl)cc2[nH]1)C(=O)NCCCN1CCCC[C@@H]1C`, the Inhibition with Plasmodium falciparum [1] worked out at 99%; in the experiment on Plasmodium falciparum [2] it was 83%; in the experiment with HepG2, 33%.
`Cl.O=C(Nc1ccc(C2=NC3CCCCC3N2)cc1)Nc1ccc(C2=NC3CCCCC3N2)cc1` (centres undefined): the Inhibition with Plasmodium falciparum [1] stood at 88%; in the experiment with Plasmodium falciparum [2], 76%; in the experiment on HepG2, 7%.
In the same order, the values of `Cn1c(NC(=O)CCCCCNC(=O)c2ccc(O)c(-c3ccc(Cl)c(Cl)c3)c2)nc2ccccc21` are 100%, 55% and 0%.
In the same order, the values of `CCN(CC)Cc1cc(NC(=O)c2ccccc2O)ccc1Oc1ccc(Cl)cc1.Cl` are 98%, 88% and 32%.
Take `COc1cc(OC)c(NC(=O)C2c3ccccc3C(=O)N(CC(C)C)C2c2cccs2)cc1Cl` (centres undefined): the Inhibition was determined as 100% with Plasmodium falciparum [1], 100% in the experiment on Plasmodium falciparum [2] and 9% in the experiment with HepG2.
With `Cc1cccc2nc(-c3ccc(-c4cccc(CNCCCN5CCCC5=O)c4)s3)[nH]c12.O=C(O)C(F)(F)F`, the figures for the Inhibition in the experiment on Plasmodium falciparum [1], with Plasmodium falciparum [2] and in the experiment on HepG2 were 100%, 26% and 14%, respectively.
With `FC(F)(F)Oc1cccc(CNc2noc(-c3sccc3Br)n2)c1`, the Inhibition in the experiment with Plasmodium falciparum [1] was determined as 100%; in the experiment with Plasmodium falciparum [2], 97%; with HepG2, 0%.
In the case of `CCOP(=O)(OCC)c1ccc(OC)c(-c2ccc[nH]2)c1`, the Inhibition is reported as 95% with Plasmodium falciparum [1], 10% in the experiment on Plasmodium falciparum [2] and 0% in the experiment with HepG2.
`CN(C)CCCN1CCN(Cc2ccc(-c3ccc(-c4nc5ccccc5[nH]4)s3)cc2)CC1`: the Inhibition with Plasmodium falciparum [1] is reported as 100%; in the experiment on Plasmodium falciparum [2], 100%; with HepG2 it was 19%.
On to `Cc1c(Cl)ccc2sc(N3CCN(C(=O)c4ccc([N+](=O)[O-])o4)CC3)nc12`, for which the figures for the Inhibition in the experiment with Plasmodium falciparum [1], in the experiment with Plasmodium falciparum [2] and in the experiment on HepG2 were 96%, 93% and 0%, respectively.
Consider `COc1ccc(F)cc1-c1ccc(C(=O)N2CCCN(c3ccc(C(F)(F)F)cn3)CC2)cc1`, for which the figures for the Inhibition in the experiment with Plasmodium falciparum [1], in the experiment on Plasmodium falciparum [2] and with HepG2 were 100%, 100% and 4%, respectively.
In the case of `CC[C@H](C)CNCc1ccc(OCc2cccc(COc3ccc(CNC[C@@H](C)CC)cc3I)c2)c(I)c1.Cl`, the Inhibition in the experiment on Plasmodium falciparum [1] came to 99%; in the experiment with Plasmodium falciparum [2], 60%; in the experiment with HepG2, 99%.
Regarding `O=C(/C=C/c1ccc(Cl)c(Cl)c1)NCCCCCCN1CCCN(C(=O)Nc2ccc(F)c(Cl)c2)CC1`, the figures for the Inhibition in the experiment with Plasmodium falciparum [1], in the experiment on Plasmodium falciparum [2] and with HepG2 were 98%, 1% and 30%, respectively.
Regarding `CN1CCN(c2ccc(CNc3ccc4ncc(-c5ccc(OC(F)(F)F)cc5)n4n3)cc2)CC1`, the Inhibition with Plasmodium falciparum [1] is 94%; with Plasmodium falciparum [2], 87%; with HepG2, 13%.
Consider `COc1cc2ncnc(Nc3ccc(Br)c(Cl)c3)c2cc1OC.Cl`, for which the Inhibition in the experiment with Plasmodium falciparum [1] is listed as 100%; in the experiment with Plasmodium falciparum [2], 15%; with HepG2, 22%.
Turning to `CC(C)c1cccc(OCC2CCN(c3ccc(C(=O)Nc4ccccc4)cn3)CC2)c1`, the values for the Inhibition with Plasmodium falciparum [1], with Plasmodium falciparum [2] and in the experiment with HepG2 were 95%, 90% and 9%, respectively.
Taken in the same sequence, the figures for `COc1cc(OC)nc(-c2cccc(NC(=O)c3ccc4c(=O)n(CCN5CCCCC5)cnc4c3)c2)n1` were 100%, 86% and 11%.
In the same order, the values of `Cc1cccc2nc(-c3ccc(-c4ccc(CNCc5cnn(-c6ccccc6)n5)cc4)s3)[nH]c12.O=C(O)C(F)(F)F` are 97%, 48% and 16%.
In the same order, the values of `COc1ccc(Nc2nccc(NCCNC(=O)Nc3ccccc3F)n2)cc1` are 85%, 4% and 4%.
Consider `CCOc1ccc(C(C)NC(=O)C2COc3ccccc3O2)cc1OCC` (centres undefined), for which the Inhibition in the experiment on Plasmodium falciparum [1] amounted to 100%; in the experiment with Plasmodium falciparum [2], 100%; in the experiment on HepG2 it was 0%.
For the compound `COc1ccc(CN2CCCN(Cc3cccc(NC(=O)c4ccc(Cl)c(Cl)c4)c3)CC2)cc1.O=C(O)C(F)(F)F`, the Inhibition worked out at 86% with Plasmodium falciparum [1], 19% in the experiment with Plasmodium falciparum [2] and 38% in the experiment with HepG2.
Turning to `CC(C)CCCC(C)(C)NC[C@@H](O)[C@H](Cc1ccccc1)NC(=O)c1cc(NC(C)C)cc(N2CCCCS2(=O)=O)c1.O=CO`, the results for the Inhibition with Plasmodium falciparum [1], in the experiment with Plasmodium falciparum [2] and in the experiment with HepG2 were 98%, 98% and 2%, respectively.

Usually Inhibition stands for the share of the control response that was lost under treatment. Low values mean a response near the control, high ones a response far below the control.

(Values after ChEMBL document CHEMBL1157539, “Thousands of chemical starting points for antimalarial lead identification” (Nature, 2010).)
